Our source for the Potency values is PubChem BioAssay AID493168 (National Center for Advancing Translational Sciences (NCATS), 2011).

Results filed as inconclusive are left out. Where a call stands in place of a potency, no number is given. The source made the active and inactive calls. Calls come from the whole dose curve; as a rule, active = well fitted inhibition curve with a large enough effect; inconclusive = small, poorly fitted or top-dose-only effect, or effect the other way; inactive = flat fitted curve, though single readings scatter.
Potency is the fitted concentration of half-maximal effect.

The target in this experiment is Ubiquitin carboxyl-terminal hydrolase 2 (Homo sapiens) (UniProt O75604). Kind of experiment: Confirmation Assay for Inhibitors of Ubiquitin-specific Protease USP2a Using CHOP2 as the Reporter. Note: nearly all actives have a fitted effect of over 55% in size. The following applies: USP2 core, Ub-CHOP2 coupled reporter fluorescence; series mostly up to 38.3 µM. An excerpt: NIH Molecular Libraries Probe Centers Network [MLPCN] NIH Chemical Genomics Center [NCGC] MLSCN Grant: XO1-MH079852-01 PI Name: Nicholson, Ben. Progenra Inc, Malvern, PA NCGC Assay Overview: Homeostasis of cellular proteins is maintained through a combination of synthesis and degradation. The pathway that accounts for the majority of protein degradation is the ubiquitin-proteasomal pathway. Ubiquitin (Ub) is highly conserved in all cells and the generation of a multi-Ub chain typically targets proteins for degradation by the proteasome. However, ubiquitination is highly reversible and dynamic. Deubiquitination, the reverse process, is catalyzed through the action of enzymes referred to as isopeptidases or deubiquitinating enzymes (DUBs). This group of enzymes is collectively responsible for maintaining adequate pools of free ubiquitin and regulating the ubiquitination status of cellular proteins. The class of DUBs referred to as the ubiquitin-specific proteases (USP) family functions endoproteolytically to cleave Ub chains from a wide range of protein substrates. USP2a deubiquitinates fatty acid synthase (FASN) which has recently been identified as an emerging oncology target. To identify inhibitors of USP2a a cell-free assay was employed. […] The reporter enzyme chosen is an […] called CHOP2, which is activated when the Ub is cleaved by USP2. The free and now activated reporter can subsequently act on its reporter substrate. Thus, this coupled assay gives a fluorescent read-out at excitation/emission wavelengths of 485/531. The assay was developed by Progenra, Inc. and has been licensed for sale by LifeSensors, Inc. as Ub-CHOP2-Reporter-Kit (#PR1101).
Sequence of Ubiquitin carboxyl-terminal hydrolase 2 (Homo sapiens) (O75604 whole entry, looked up): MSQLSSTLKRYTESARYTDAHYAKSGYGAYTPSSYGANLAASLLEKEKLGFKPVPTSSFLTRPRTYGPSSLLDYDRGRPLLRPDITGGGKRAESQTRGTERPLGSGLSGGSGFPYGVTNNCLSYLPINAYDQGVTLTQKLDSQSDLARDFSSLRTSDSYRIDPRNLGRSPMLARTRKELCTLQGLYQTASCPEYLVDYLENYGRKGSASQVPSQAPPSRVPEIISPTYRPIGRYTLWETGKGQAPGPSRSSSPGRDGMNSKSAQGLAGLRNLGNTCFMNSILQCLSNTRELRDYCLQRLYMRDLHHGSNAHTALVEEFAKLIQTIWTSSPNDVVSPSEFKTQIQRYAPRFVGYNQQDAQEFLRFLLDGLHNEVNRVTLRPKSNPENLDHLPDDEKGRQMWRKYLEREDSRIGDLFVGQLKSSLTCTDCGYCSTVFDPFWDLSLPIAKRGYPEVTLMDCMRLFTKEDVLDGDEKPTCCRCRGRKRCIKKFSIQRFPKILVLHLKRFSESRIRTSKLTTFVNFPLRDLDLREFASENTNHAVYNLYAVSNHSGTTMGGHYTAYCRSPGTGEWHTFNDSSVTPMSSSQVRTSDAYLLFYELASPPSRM
NCGC Assay Protocol Summary: The assay buffer, prepared fresh at the day of the assay, contains 20mM Tris-HCl pH 8.0, 2mM CaCl2, 2mM beta-Mercaptoethanol, 0.05% CHAPS. 3ul of 20nM (10nM final) USP2 core, which is stored on ice, is dispensed into a medium-binding black solid Kalypsys 1,536 well plate using the Kalypsys dispenser. The assay plate is then pinned with 23nL compound with the Kalypsys pintool in columns 5-48. The controls are pinned as follows: column 1 two-fold dilutions of 2M NEM in duplicate; column 2 2M NEM (final concentration 38.2mM); column 3&4 DMSO. The assay plate is incubated at RT for 30min. Subsequently, 1.5uL of 100nM (25nM final) Ub-CHOP2 and 1.5uL of 100nM (25nM final) Reporter Substrate (both stored on ice and protected from light) were dispensed into the plate using the Kalypsys dispenser. Plates were read after 60min RT incubation on a ViewLux (Perkin Elmer) plate reader using the following wavelengths Ex 485nm /Em 531nm. Data were normalized to the to AC100 inhibition (NEM). Concentration-response curves were fitted to the normalized data and the concentration-response curves were then classified based on curve quality (r2), response magnitude and degree of measured activity. The time zero reading was used to flag fluorescence artifacts. Keywords: ubiquitination, deubiquitination, proteases, profluorescent, MLSMR, MLPCN, NIH Roadmap, qHTS, NCGC
As to `COc1ccc(/C=N\NC(=O)c2cc(O)c(O)c(O)c2)cc1COc1ccc(C(=O)OCC(C)C)cc1`, the Potency was 14.7 µM (active).

As for `COc1ccc(NC(=O)CSc2nc(O)cc(=O)n2-c2ccc(OC)cc2)cc1`, the Potency entry was “inactive”. The entry for `Cc1cccc(N2CCN(C(=O)CCc3nc4ccccc4[nH]3)CC2C)c1` (stereo not given) is “inactive”. For `COc1ccc(-n2c(=S)[nH]c3cc(C(=O)NCc4ccc(F)cc4)ccc3c2=O)c(OC)c1`, the Potency entry was “inactive”. As for `Cc1ccc(C2=[N+]([O-])C(C)N(O)C2(C)C)o1` (stereo not given), the Potency result was “inactive”.

Consider `O=C(NC1CCCCC1)C(c1ccco1)N(Cc1ccco1)C(=O)c1ccco1` (stereo not given), for which the Potency entry is “inactive”. With `CCN(CC)S(=O)(=O)c1ccc(-c2nnc(SCC(=O)Nc3ccc4c(c3)OCO4)o2)cc1`, the Potency result is “inactive”. The entry for `CCCCNc1nc2ccccc2nc1NS(=O)(=O)c1cccs1` is “inactive”; for `O=C(Nc1ccccc1)c1cc(Cl)nc2ccccc12` it is “inactive”.

In the case of `Cc1cc(C(=O)NCc2ccco2)on1`, the Potency result is “inactive”.

Take `CN(C)CCOCCP(=O)(c1ccccc1)c1ccccc1`: the Potency entry is “inactive”. Regarding `COc1cccc(N2CCN(C(=O)CN(C)S(=O)(=O)c3ccc4c(c3)CCC(=O)N4)CC2)c1`, the Potency entry is “inactive”.

As to `Cc1ccc2nc(NCCCNC(=O)c3cnccn3)c(C#N)cc2c1`, the Potency result was “inactive”. Regarding `C=CCn1c(Br)nc2c1c(=O)n(C)c(=O)n2C`, the Potency result is “inactive”.

Take `COC(=O)C1CCN(C(=O)c2cc(-c3ccco3)nc3ccccc23)CC1`: the Potency was 13.1 µM (active). With `O=C(O)CP(=O)(c1ccccc1)c1ccccc1`, the Potency entry was “inactive”. `Cc1ccc(NC(=O)c2cc(-c3ccco3)nc3ccccc23)cc1S(=O)(=O)N1CCOCC1`: the Potency is 11.7 µM (active). As to `COc1cc(NC(=O)COC(=O)CSc2ccccc2F)c(C)cc1[N+](=O)[O-]`, the Potency result is “inactive”. Consider `COc1cccc(C(=O)NCc2ccc3[nH]c(C)cc3c2)c1`, for which the Potency result is “inactive”.

On to `CC(C)C(=O)N=c1sc2cc(F)cc(F)c2n1C`, for which the Potency entry was “inactive”. With `Cc1ccc(C(C)C)c(OCc2nn(CC(=O)c3ccc(OC(F)F)cc3)c3[n+]2CCCCC3)c1`, the Potency result was “inactive”.

On to `Cc1ccc(C=Nc2ccccc2C(N)=O)cc1`, for which the Potency entry is “inactive”. Consider `O=C(N/N=C/c1ccc(F)cc1)c1cc(-c2ccco2)nc2ccccc12`, for which the Potency is 18.5 µM (active).

Turning to `O=C(Cc1cc(=O)[nH]c(=O)[nH]1)NCC1CCCO1` (stereo not given), the Potency entry is “inactive”.

With `CCN(Cc1ccncc1)C(=O)c1cccs1`, the Potency result is “inactive”. For the compound `COc1ccccc1N1CCN(c2cc(C)nc3nc(C)nn23)CC1`, the Potency entry is “inactive”.

Turning to `O=C(NC1CCCC1)C1C2C=CC(C2)C1C(=O)N1CCOCC1` (stereo not given), the Potency entry was “inactive”.

Turning to `CN(C)c1ccc(/C=C(/NC(=O)c2ccccc2)C(=O)N/N=C/c2ccc([N+](=O)[O-])c(O)c2)cc1`, the Potency result was “inactive”. Consider `CCOC(=O)C1CCCN(C(=O)c2cc(-c3ccco3)nc3ccccc23)C1` (stereo not given), for which the Potency was 18.5 µM (active).

In the case of `O=c1cc(CO)oc(CN2CCN(Cc3ccccc3)CC2)c1O`, the Potency result is “inactive”.

As to `Cc1ccc(N2CCN(C(=O)CCc3nc4ccccc4[nH]3)CC2)c(C)c1`, the Potency result was “inactive”.

As to `CCOc1ccc(NC(=O)c2cccc(-n3cnnn3)c2)cc1`, the Potency result is “inactive”. For `CC(C)CC(=O)Nc1cccc(-c2nc3ccccc3o2)c1`, the Potency result was “inactive”. For the compound `O=C(O)C1CCN1C1CCCCC1` (stereo not given), the Potency entry is “inactive”. Turning to `COCCN1Cc2cccc(C(=O)N3CCN(c4cc(C)ccc4C)CC3)c2C1=O`, the Potency entry was “inactive”. The figure for `O=C(OCC1OC(n2ncc(=O)[nH]c2=O)C(OC(=O)c2ccccc2)C1OC(=O)c1ccccc1)c1ccccc1` (stereo not given) is 13.1 µM (active); for `N#C/C(=C\c1ccc(O)c(O)c1)C(=O)Nc1cccc2ncccc12` it is 18.5 µM (active). For `CC(C)C(=O)Nc1ccc(C(=O)N2CCCCCC2)cc1`, the Potency result was “inactive”. For `COc1ccccc1NC(=O)N1CCN(c2ccccn2)CC1` the value was “inactive”. For `CCOC(=O)CCCNC(=O)COC(=O)c1cccc(C)c1O` the value was “inactive”.
